Screening data: PubChem BioAssay, National Center for Advancing Translational Sciences (NCATS)
Compounds with a hit are over-represented: about 19% of the library has one in this group of screens.
Shiga inhibitor: blocks Shiga toxin action in Vero cells | inhibition, % at 38.7 µM | Vero cells, Shiga toxin protein synthesis inhibition reporter | hit rate 9.2% among 290,000 | AID 2315; in the data active = inhibition mostly above about 28%, no sharp cut-off; inactive = mostly below about 43%; also: 0% is about no effect
Pf growth 96h: P. falciparum growth inhibition at 96 hours. P. falciparum luciferase reporter growth, 96 h. Potency, µM (highest dose often 28.7 µM), for inactives: top-dose activity change, negative = inhibition, most hits filed as inhibitors. hit rate 6.9% among 320,000. AID 504834; also: potency is read from the fitted curve at half-maximal effect; % is scaled to controls: 0 for no effect and ±100 for the full control effect
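96 h incubation, 37 C, 5% CO2, of luciferase-reporter P. falciparum-infected RBCs (2% hematocrit, 0.05% parasitemia final) with test compounds; endpoint luminescence.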
Pf growth 48h: inhibits P. falciparum growth in the first generation, 48 h. AID 504832. P. falciparum luciferase growth in erythrocytes, 48 h. hit rate 5.9% among 310,000. Potency, µM (top dose mostly 28.7 µM), for the others: top-dose activity change, negative = inhibition, actives largely listed as inhibitors; also: potency is read from the fitted curve at half-maximal effect; % is scaled to controls: 0 for no effect and ±100 for the full control effect
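A one-generation exposure of luciferase-tagged malaria parasites in RPMI 1640/Albumax erythrocyte culture, 37 C and 5% CO2. Inhibition is inferred from decreased luminescence after adding detection reagent.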
LASV entry inh: inhibitors of Lassa virus binding or cell entry; Potency, µM (top dose mostly 37.9 µM), for the others: at the highest dose activity change, negative = inhibition, usual class: inhibitors; AID 540256; Lassa virus pseudotype entry inhibition, cell reporter; hit rate 1.2% among 300,000; calls by dose curve; tested in HEK293 cells; also: potency is read from the fitted curve at half-maximal effect; % is scaled to controls: 0 for no effect and ±100 for the full control effect; nearly all actives have a fitted effect of over 50% in size
CHX counter: counter-screen hit for Shiga toxin inhibitors, cycloheximide; cell reporter, cycloheximide protein synthesis inhibition counterscreen; max response, %; hit rate 12% among 300,000; in the data active = max response mostly above about 13%, no sharp cut-off; inactive = mostly below about 14%; also: read at 38.3 µM for the half of the compounds with a filed dose; 0% is about no effect
Marburg entry inh: Marburg virus entry inhibition. Marburg virus pseudotyped entry inhibition, cell reporter. Potency, µM (titrated, usually from 37.8 µM), inactives show top-dose activity change, negative = inhibition, usual class: inhibitors. hit rate 1.8% among 300,000. AID 540276; calls by dose curve; tested in HEK293 cells; also: potency is read from the fitted curve at half-maximal effect; % is scaled to controls: 0 for no effect and ±100 for the full control effect
* marks the source's active call; other numbers are inactive results; [ ] = dose if it differs, or a comment. Unless noted, calls follow the shape of the dose curve; as a rule, active = well fitted inhibition curve with a large enough effect; inconclusive = small, poorly fitted or top-dose-only effect, or another doubt; inactive = no such curve, though single readings can be large or run the other way.

`CCc1nnc(NS(=O)(=O)c2ccc(NCc3cc(Br)ccc3O)cc2)s1` gave Shiga inhibitor -6, Pf growth 96h 38%, Pf growth 48h 5%, LASV entry inh 19%, CHX counter 1 and Marburg entry inh 16%.
`CCn1cc(CN2CCCC(C(=O)Nc3cccc(-c4cc5ccccc5[nH]4)c3)C2)c(C)n1` (stereo not drawn) gave Shiga inhibitor -7, Pf growth 96h 0%, Pf growth 48h inconclusive, LASV entry inh inconclusive, CHX counter 0 and Marburg entry inh inconclusive.
CCSc1nc(C)cc(C)c1S(=O)(=O)c1ccccc1C was read as Shiga inhibitor 13, Pf growth 96h inconclusive, Pf growth 48h inconclusive, LASV entry inh 5%, CHX counter -2 and Marburg entry inh -21%.
`CCCCNC(=O)C1CCN(Cc2ccc(OCc3ccccc3)c(OC)c2)CC1` gave Shiga inhibitor 44*, Pf growth 96h -20%, Pf growth 48h 72% and CHX counter 42*.
For O=[N+]([O-])c1cc(Cl)cc(/C=N/Nc2nc3ccccc3s2)c1O the results were Shiga inhibitor 41*, Pf growth 96h 44%, Pf growth 48h 52%, LASV entry inh inconclusive, CHX counter 32* and Marburg entry inh inconclusive.
CCOc1ccc2c(c1)nc(SCC(=O)c1cccs1)n2C was read as Shiga inhibitor 81*, Pf growth 96h inconclusive, Pf growth 48h 23%, LASV entry inh 14%, CHX counter 50* and Marburg entry inh -1%.
CCn1ncc(/C=C/C(=O)NCc2cn(C)nc2C)c1C was read as Shiga inhibitor 38, Pf growth 96h 44%, Pf growth 48h -15%, LASV entry inh 10%, CHX counter -3 and Marburg entry inh 8%.
Screening CCOC(=O)c1c(C)[nH]c(C)c1C(=O)CSc1nnc(-c2ccco2)n1Cc1ccccc1 returned Shiga inhibitor -3, Pf growth 96h 15µM*, Pf growth 48h 7.4µM*, LASV entry inh -10%, CHX counter -2 and Marburg entry inh -13%.
For CCOC(=O)c1sc(NCCNc2nc(C)c(C(=O)OCC)s2)nc1C the results were Shiga inhibitor 8, Pf growth 96h inconclusive, Pf growth 48h -22%, LASV entry inh -19%, CHX counter -3 and Marburg entry inh 11%.
Screening CNC(=O)c1ccc2c(c1)nnn2C returned Shiga inhibitor -4, Pf growth 96h 27%, Pf growth 48h 17%, LASV entry inh -5%, CHX counter -5 and Marburg entry inh 3%.
`COC(=O)Nc1ccc(SCC(=O)c2cccc([N+](=O)[O-])c2)cc1` gave Shiga inhibitor 5, Pf growth 96h 19%, Pf growth 48h 25% and CHX counter 12.
For Cc1cc(Br)cc2c(C(=O)OCC(=O)c3ccccc3)cc(-c3ccccc3)nc12 the results were LASV entry inh -3%[46.1 µM] and Marburg entry inh 18%[46.1 µM].
COCCN(C(=O)C1CC1)c1nnc(-c2ccc(C)cc2)s1 was read as Shiga inhibitor 36, Pf growth 96h inconclusive, Pf growth 48h 8%, LASV entry inh 7%, CHX counter 6 and Marburg entry inh 5%.
NC(=O)c1c(NC(=O)C2CCCO2)sc2c1CCCC2 (stereo not drawn) was read as Shiga inhibitor 56*, Pf growth 96h 155%, Pf growth 48h 139%, LASV entry inh 13%, CHX counter 38* and Marburg entry inh inconclusive.
Screening CC(C)(C)c1ccc(-c2cnco2)cc1 returned Shiga inhibitor -11, Pf growth 96h 33%, Pf growth 48h 32%, LASV entry inh 9%[46.1 µM], CHX counter 0 and Marburg entry inh 9%[46.1 µM].
For C/C(=N\NC(=O)c1nn(C)c(C)c1Br)c1ccc(NC(=O)c2ccc(C)s2)cc1 the results were Shiga inhibitor 64*, Pf growth 96h 32%, Pf growth 48h 52%, LASV entry inh 27%[46.1 µM], CHX counter 45* and Marburg entry inh inconclusive.
COc1ccc(NC(=O)CN2C(=O)NC3(CC(C)CC(C)(C)C3)C2=O)cc1S(=O)(=O)N1CCCCC1 (stereo not drawn) was read as Pf growth 96h inconclusive, Pf growth 48h 13µM*, LASV entry inh -6% and Marburg entry inh inconclusive.
`O=C(CCSc1ccc(Cl)cc1)N1CCN(c2ccc(O)cc2)CC1` gave Shiga inhibitor 59*, Pf growth 96h 8%, Pf growth 48h -7%, LASV entry inh inconclusive, CHX counter 27* and Marburg entry inh inconclusive.
For COc1ccc([N+](=O)[O-])cc1NCc1ccccc1 the results were Shiga inhibitor -3, Pf growth 96h 3.3µM*, Pf growth 48h 18%, LASV entry inh 16%, CHX counter 20 and Marburg entry inh 23%.
COc1ccccc1OC(=O)Cc1cccc2ccccc12 was read as Shiga inhibitor 26, Pf growth 96h 10%, Pf growth 48h -22%, LASV entry inh 5%[46.1 µM], CHX counter 5 and Marburg entry inh -4%[46.1 µM].
For CN(CCc1cnn(C)c1)C(=O)CCc1nnc(CCCc2ccccc2)o1 the results were Shiga inhibitor 36*, Pf growth 96h inconclusive, Pf growth 48h -4%, LASV entry inh 8%, CHX counter 17* and Marburg entry inh inconclusive.
For COc1ccc(C2CC(C(F)(F)F)n3nc(C(=O)NCc4c(C)nn(C)c4C)c(Cl)c3N2)cc1 (stereo not drawn) the results were Shiga inhibitor -19, Pf growth 96h -2%, Pf growth 48h inconclusive, LASV entry inh -38%, CHX counter 4 and Marburg entry inh 10µM*.
Screening COc1cccc(-c2cn3c(n2)sc2cc(C(=O)NCCC4=CCCCC4)ccc23)c1 returned LASV entry inh 14%[46.1 µM].
For Cc1ccc2nc(-c3ccc(NC(=O)COc4ccc(Cl)c(C)c4)cc3)sc2c1 the results were LASV entry inh 11%[46.1 µM].
CCc1ccc(C(=O)NNc2ccc(F)cc2)cc1 was read as Shiga inhibitor 41*, Pf growth 96h 33%, Pf growth 48h 45%, LASV entry inh -25%[46.1 µM], CHX counter 14 and Marburg entry inh inconclusive.
For CCCOc1ccc(CN(CCO)CCO)cc1[N+](=O)[O-] the results were Shiga inhibitor 19, Pf growth 96h inconclusive, Pf growth 48h inconclusive, LASV entry inh -16%, CHX counter -2 and Marburg entry inh 12%.
For COc1ccccc1C1/C(=C(/O)c2ccc(C)cc2)C(=O)C(=O)N1CCN1CCOCC1 (stereo not drawn) the results were Shiga inhibitor -2, Pf growth 96h -20%, Pf growth 48h 11%, LASV entry inh -11%, CHX counter -6 and Marburg entry inh 15%.
Screening C=CCn1c(SCc2ccccc2C#N)nnc1-c1cc(Br)ccc1O returned Shiga inhibitor 3, Pf growth 96h -1%, Pf growth 48h 2.3µM*, LASV entry inh -12%, CHX counter -5 and Marburg entry inh inconclusive.
